PubChem BioAssay (Tox21)
Inconclusive results are not listed. Where a call stands in place of a potency, no number is given. Active and inactive are the calls of the source. Unless noted, the call rests on the fitted dose curve; in most records, active means well fitted curve in the direction sought with a large enough effect in the repeat runs; inconclusive means weak or mixed curves; inactive means no such curve, though single readings can be large; an effect the other way counts as inactive or inconclusive.

Experiments:
[1] = qHTS assay to identify small molecule antagonists of the thyroid receptor (TR) signaling pathway - cell viability counter screen (AID 743064); further: nearly all actives have a fitted effect of over 50% in size; further: potency means the concentration at half of the fitted maximal effect
Summary of the method: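 GH3.TRE-Luc rat pituitary cells carrying a TRE-luciferase reporter were treated with compound plus 1 nM T3 (final) for 23.5 h at 37 °C. Viability was then read in the same wells by CellTiter-Fluor fluorescence after a further 30 min.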

[2] = system: thyroid hormone receptor (rat, GH3 cells); assay: qHTS assay to identify small molecule agonists of the thyroid receptor (TR) signaling pathway (AID 743066; calls by dose curve)
[3] = qHTS assay to identify small molecule antagonists of the estrogen receptor alpha (ER-alpha) signaling pathway - cell viability counter screen (AID 743074; calls by dose curve;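 further: HEK293 cells carrying ER-alpha-UAS-bla reporter stimulated with 17beta-estradiol; nearly all actives have a fitted effect of over 45% in size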)
[4] = molecular target: Estrogen receptor (Homo sapiens) (UniProt P03372); assay: qHTS assay to identify small molecule agonists of the estrogen receptor alpha (ER-alpha) signaling pathway (AID 743075; calls by dose curve;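 further: HEK293 GripTite cells with ER-alpha and UAS-driven beta-lactamase reporter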)
Chain of Estrogen receptor (Homo sapiens) (P03372 whole entry, looked up): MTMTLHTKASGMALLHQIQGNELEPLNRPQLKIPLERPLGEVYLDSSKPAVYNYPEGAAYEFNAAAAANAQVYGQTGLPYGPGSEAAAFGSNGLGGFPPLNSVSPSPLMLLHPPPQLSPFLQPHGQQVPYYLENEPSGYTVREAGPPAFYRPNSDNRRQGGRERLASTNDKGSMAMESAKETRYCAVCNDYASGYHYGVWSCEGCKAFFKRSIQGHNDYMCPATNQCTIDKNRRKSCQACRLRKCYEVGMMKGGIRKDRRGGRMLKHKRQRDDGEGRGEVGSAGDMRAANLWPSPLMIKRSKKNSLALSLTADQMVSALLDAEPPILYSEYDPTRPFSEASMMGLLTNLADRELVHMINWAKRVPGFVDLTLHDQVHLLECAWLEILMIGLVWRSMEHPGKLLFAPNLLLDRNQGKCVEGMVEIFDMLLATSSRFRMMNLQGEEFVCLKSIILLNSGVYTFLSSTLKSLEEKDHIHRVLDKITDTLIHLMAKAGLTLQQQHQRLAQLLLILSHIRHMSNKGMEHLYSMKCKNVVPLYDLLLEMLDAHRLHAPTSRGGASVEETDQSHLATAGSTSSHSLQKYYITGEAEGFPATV

[5] = qHTS assay to identify small molecule antagonists of the estrogen receptor alpha (ER-alpha) signaling pathway using the BG1 cell line - cell viability counter screen (AID 743081);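 further: compound given together with 17beta-estradiol as the ER stimulus; series mostly up to about 70 µM; nearly all actives have a fitted effect of over 45% in size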
Aromatase (Homo sapiens) = Aromatase (Homo sapiens) (UniProt P11511); assay: qHTS assay to identify aromatase inhibitors (AID 743083); further: nearly all actives have a fitted effect of over 55% in size; further: potency means the concentration at half of the fitted maximal effect
Chain of Aromatase (Homo sapiens) (P11511 whole entry, looked up): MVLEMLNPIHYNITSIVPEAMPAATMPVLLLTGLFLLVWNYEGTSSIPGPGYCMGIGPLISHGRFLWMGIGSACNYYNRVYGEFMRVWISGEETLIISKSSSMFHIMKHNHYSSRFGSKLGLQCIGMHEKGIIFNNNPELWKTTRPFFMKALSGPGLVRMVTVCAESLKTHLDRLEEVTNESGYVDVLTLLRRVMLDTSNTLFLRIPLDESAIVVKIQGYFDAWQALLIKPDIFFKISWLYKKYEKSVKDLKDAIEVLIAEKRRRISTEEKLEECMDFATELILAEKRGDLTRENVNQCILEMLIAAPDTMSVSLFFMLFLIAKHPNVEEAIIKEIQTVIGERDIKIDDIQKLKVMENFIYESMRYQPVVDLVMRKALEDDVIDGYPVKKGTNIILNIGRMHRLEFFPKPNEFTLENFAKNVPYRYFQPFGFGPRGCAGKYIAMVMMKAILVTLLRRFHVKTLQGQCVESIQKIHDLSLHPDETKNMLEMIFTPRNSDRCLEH

[6] = qHTS assay to identify aromatase inhibitors - cell viability counter screen (AID 743084);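 further: cells stimulated with testosterone during compound exposure; nearly all actives have a fitted effect of over 55% in size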; further: potency means the concentration at half of the fitted maximal effect
[7] = molecular target: Aryl hydrocarbon receptor (Homo sapiens) (UniProt P35869); assay: qHTS assay to identify small molecule that activate the aryl hydrocarbon receptor (AhR) signaling pathway (AID 743085); further: nearly all actives have a fitted effect of over 15% in size; further: potency means the concentration at half of the fitted maximal effect;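 on activation: HG2L7.5c1 human HepG2 liver cells with stably integrated DRE-driven firefly reporter; series mostly up to about 70 µM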
Chain of Aryl hydrocarbon receptor (Homo sapiens) (P35869 whole entry, looked up): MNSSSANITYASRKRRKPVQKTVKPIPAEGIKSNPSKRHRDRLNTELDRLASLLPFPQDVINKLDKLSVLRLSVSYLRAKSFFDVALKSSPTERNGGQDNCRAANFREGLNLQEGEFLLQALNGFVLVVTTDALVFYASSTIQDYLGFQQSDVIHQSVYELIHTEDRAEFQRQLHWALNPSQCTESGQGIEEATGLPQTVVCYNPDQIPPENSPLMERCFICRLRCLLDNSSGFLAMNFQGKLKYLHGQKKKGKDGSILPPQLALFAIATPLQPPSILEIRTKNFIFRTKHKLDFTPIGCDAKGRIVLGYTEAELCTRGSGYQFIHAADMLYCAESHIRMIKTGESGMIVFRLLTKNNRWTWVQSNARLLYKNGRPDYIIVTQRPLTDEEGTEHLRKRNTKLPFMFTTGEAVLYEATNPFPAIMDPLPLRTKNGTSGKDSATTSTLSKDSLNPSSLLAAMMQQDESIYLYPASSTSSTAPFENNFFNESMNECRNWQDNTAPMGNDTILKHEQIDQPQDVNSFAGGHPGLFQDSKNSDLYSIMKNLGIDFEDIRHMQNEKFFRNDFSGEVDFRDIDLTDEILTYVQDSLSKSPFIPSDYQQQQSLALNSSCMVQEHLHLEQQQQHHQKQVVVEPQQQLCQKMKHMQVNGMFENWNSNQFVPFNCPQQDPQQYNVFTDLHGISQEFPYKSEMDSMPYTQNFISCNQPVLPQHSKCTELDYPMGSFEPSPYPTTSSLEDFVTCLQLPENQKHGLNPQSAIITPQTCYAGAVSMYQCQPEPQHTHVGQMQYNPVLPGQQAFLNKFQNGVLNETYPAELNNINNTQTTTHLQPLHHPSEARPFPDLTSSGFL
Summary of the method: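 HepG2 cells (HG2L7.5c1) stably carrying a firefly luciferase reporter driven by 20 dioxin responsive elements were exposed to compound for 24 h at 37C after a 5 h settling period; luminescence rise (ONE-Glo) indicated activation.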

[8] = qHTS assay to identify small molecule that activate the aryl hydrocarbon receptor (AhR) signaling pathway - cell viability counter screen (AID 743086); further: nearly all actives have a fitted effect of over 45% in size; further: potency means the concentration at half of the fitted maximal effect
Summary of the method: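 Cytotoxicity counter screen: CellTiter-Fluor signal (30 min, 37 C) in 4000 HepG2 cells/well carrying the DRE-luciferase reporter, following 24 h compound exposure at 37 C.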

[9] = molecular target: Peroxisome proliferator-activated receptor gamma (Homo sapiens) (UniProt P37231); assay: qHTS assay to identify small molecule agonists of the peroxisome proliferator-activated receptor gamma (PPARg) signaling pathway (AID 743094; active means well fitted activation curve with a large enough effect in the signal ratio in the repeat runs, not every such curve was filed as active; the % refers to the signal ratio)
Chain of Peroxisome proliferator-activated receptor gamma (Homo sapiens) (P37231 whole entry, looked up): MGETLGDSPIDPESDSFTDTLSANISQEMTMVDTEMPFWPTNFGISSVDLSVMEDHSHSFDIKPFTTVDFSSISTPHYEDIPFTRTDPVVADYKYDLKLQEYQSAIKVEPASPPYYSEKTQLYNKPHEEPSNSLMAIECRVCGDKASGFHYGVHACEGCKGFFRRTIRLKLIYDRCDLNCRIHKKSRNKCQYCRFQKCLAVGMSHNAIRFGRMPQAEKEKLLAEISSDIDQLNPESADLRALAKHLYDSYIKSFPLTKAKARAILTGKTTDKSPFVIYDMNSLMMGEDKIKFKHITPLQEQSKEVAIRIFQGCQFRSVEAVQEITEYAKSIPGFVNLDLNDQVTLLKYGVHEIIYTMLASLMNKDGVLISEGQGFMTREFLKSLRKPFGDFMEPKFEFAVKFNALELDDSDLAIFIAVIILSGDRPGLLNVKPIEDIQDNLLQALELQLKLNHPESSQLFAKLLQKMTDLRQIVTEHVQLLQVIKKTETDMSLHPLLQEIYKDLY
Summary of the method: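 Beta-lactamase FRET fluorescence was the read-out after a 1 h room-temperature substrate step, following 17 h compound treatment at 37C of HEK293H cells expressing a UAS-driven bla reporter responsive to PPARg.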

[10] = qHTS assay to identify small molecule antagonists of the peroxisome proliferator-activated receptor gamma (PPARg) signaling pathway - cell viability counter screen (AID 743194); details: Potency: co-treated with 50 nM rosiglitazone unless noted; further: nearly all actives have a fitted effect of over 55% in size; further: potency means the concentration at half of the fitted maximal effect
Summary of the method: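 Viability was measured as CellTiter-Glo luminescence in GeneBLAzer PPARg UAS-bla HEK293H cells. These cells had been exposed 17 h at 37 C to compounds together with rosiglitazone at 50 nM final, with the beta-lactamase readout taken in the same wells.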

[11] = qHTS assay for small molecule agonists of the antioxidant response element (ARE) signaling pathway - cell viability counter screen (AID 743203; calls by dose curve; further: nearly all actives have a fitted effect of over 55% in size; further: potency means the concentration at half of the fitted maximal effect)
Summary of the method: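 HepG2 cells carrying ARE-driven beta-lactamase; 2,000 cells/well; 5 hrs plating; compound pinned from DMSO; 16 hrs 37C/5% CO2; CellTiter-Glo added; 30 min RT; luminescence.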

[12] = qHTS assay for small molecule activators of the heat shock response signaling pathway - cell viability counter screen (AID 743209); further: nearly all actives have a fitted effect of over 50% in size; further: potency means the concentration at half of the fitted maximal effect
Summary of the method: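 Luminescence from CellTiter-Glo, added after the beta-lactamase FRET read, gave the viability signal. Cells were HSE-bla HeLa treated with DMSO-dissolved compounds for 5 h at 37 C following overnight plating.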

[13] = qHTS assay for small molecule activators of the heat shock response signaling pathway (AID 743210; active means well fitted activation curve with a large enough effect in the signal ratio in the repeat runs, with a control signal flat, not every such curve was filed as active; the % refers to the signal ratio;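 further: HeLa cells with beta-lactamase reporter driven by heat shock elements; series mostly up to about 63 µM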)
Summary of the method: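 HeLa HSE-bla cells, overnight plating; cpd in DMSO 5 h, 37 C; LiveBLAzer B/G FRET substrate 2.5 h RT; fluorescence intensity read.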

[14] = qHTS assay to identify small molecule antagonists of the thyroid receptor (TR) signaling pathway (AID 743065)
Summary of the method: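 Antagonism measured as loss of luciferase signal in GH3 cells stably carrying a TRE-luciferase reporter, co-treated with compound and T3 (1 nM final) for 23.5 h at 37 C. Viability was read in the same well by CellTiter-Fluor.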

[15] = molecular target: Estrogen receptor (Homo sapiens) (UniProt P03372); assay: qHTS assay to identify small molecule agonists of the estrogen receptor alpha (ER-alpha) signaling pathway using the BG1 cell line (AID 743079); further: nearly all actives have a fitted effect of over 20% in size; further: potency means the concentration at half of the fitted maximal effect
[16] = molecular target: Peroxisome proliferator-activated receptor gamma (Homo sapiens) (UniProt P37231); assay: qHTS assay to identify small molecule antagonists of the peroxisome proliferator-activated receptor gamma (PPARg) signaling pathway (AID 743191; calls by dose curve; further: series mostly up to about 63 µM; nearly all actives have a fitted effect of over 30% in size)
Summary of the method: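 Beta-lactamase reporter under UAS control in HEK293H PPARg-bla cells; compound treatment 17 h at 37C. Read-out: fluorescence intensity after 1 h room-temperature incubation with LiveBLAzer B/G FRET substrate.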

[17] = qHTS assay for small molecule agonists of the antioxidant response element (ARE) signaling pathway (AID 743202; active means well fitted activation curve with a large enough effect in the signal ratio in the repeat runs, not every such curve was filed as active; the % refers to the signal ratio; further: potency means the concentration at half of the fitted maximal effect)
Summary of the method: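 Quantitative high-throughput format in HepG2 cells bearing an integrated ARE-beta-lactamase reporter. Compound exposure lasted 16 h at 37 C, and fluorescence was read 2 h after adding LiveBLAzer B/G substrate at room temperature.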

[18] = qHTS assay to identify small molecule antagonists of the estrogen receptor alpha (ER-alpha) signaling pathway using the BG1 cell line (AID 743080; calls by dose curve;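 further: BG1 cells stimulated with 17beta-estradiol alongside compound; series mostly up to about 70 µM; nearly all actives have a fitted effect of over 25% in size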)
Summary of the method: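 BG1-Luc-4E2 cells (endogenous full-length ER-alpha, stable 4×ERE-luciferase) were starved 5 days in phenol-red-free medium with 10% charcoal-stripped FBS, plated 24 h, then given compound plus 17beta-estradiol for 21.5 h at 37 C; ONE-Glo luminescence read after 30 min.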

SMILES | Potency [1] | outcome [2] | Potency [3] | Potency [4] | Potency [5] | Potency (Aromatase (Homo sapiens)) | Potency [6] | Potency [7] | Potency [8] | Potency [9] | Potency [10] | Potency [11] | Potency [12] | Potency [13] | Potency [14] | Potency [15] | Potency [16] | Potency [17] | Potency [18]
O=[N+]([O-])c1ccc(Oc2ccc(C(F)(F)F)cc2[N+](=O)[O-])cc1 | inactive | inactive | inactive | inactive | inactive | inactive | inactive | 30.6 µM (active) | inactive | inactive | inactive | inactive | inactive | inactive | – | – | – | – | –
COC12CC[C@@]3(C[C@@H]1C(C)(O)C(C)(C)C)[C@H]1Cc4ccc(O)c5c4[C@@]3(CCN1CC1CC1)[C@H]2O5 (stereo partly specified) | 21.5 µM (active) | – | – | inactive | inactive | 19.2 µM (active) | 60.7 µM (active) | inactive | 60.7 µM (active) | – | inactive | 68.1 µM (active) | – | – | 24.2 µM (active) | – | – | – | –
CCOCn1c(-c2ccc(Cl)cc2)c(C#N)c(Br)c1C(F)(F)F | 6.11 µM (active) | – | – | – | – | 9.69 µM (active) | – | inactive | – | – | 1.95 µM (active) | – | – | – | 1.37 µM (active) | – | – | – | –
CC(=O)Nc1ccc2c(c1)Cc1ccccc1-2 | inactive | inactive | inactive | inactive | inactive | inactive | inactive | 55.3 µM (active) | inactive | inactive | inactive | inactive | inactive | inactive | – | 11 µM (active) | inactive | 27.7 µM (active) | –
CC(C)(C)c1cc([N+](=O)[O-])cc(C(C)(C)C)c1O | 12.2 µM (active) | inactive | – | – | – | 17.2 µM (active) | 21.7 µM (active) | inactive | inactive | inactive | – | – | inactive | inactive | 6.86 µM (active) | – | inactive | inactive | –
CC(C)CCCCCCCOP(=O)(Oc1ccccc1)Oc1ccccc1 | 27.4 µM (active) | – | inactive | inactive | inactive | inactive | inactive | inactive | inactive | inactive | inactive | inactive | inactive | inactive | 30.8 µM (active) | inactive | – | – | inactive
COc1cccc(C(=O)CCN[C@@H](C)[C@H](O)c2ccccc2)c1 | 13.3 µM (active) | – | inactive | – | – | inactive | inactive | inactive | inactive | inactive | – | – | – | – | 10.6 µM (active) | – | inactive | – | –
O=C(CCl)Nc1ccccc1 | 24.3 µM (active) | – | – | inactive | – | 43.3 µM (active) | 27.3 µM (active) | – | 61.1 µM (active) | – | – | – | 43.6 µM (active) | – | 24.3 µM (active) | – | – | 4.33 µM (active) | –
